From PubChem
This is a sample that favours compounds with a hit; in the whole collection about 12% have one here.
G9a block: blocks human histone lysine methyltransferase G9a. 350,000 tested, 8.8% active. AID 504332. Q96KQ7. G9a H3K9 monomethylation, AlphaScreen, 2 h. Potency, µM (doses to about 102 µM), for inactives: top-dose activity, negative = inhibition, most hits filed as inhibitors; also: % is scaled to controls: 0 for no effect and ±100 for the full control effect; nearly all actives have a fitted effect of over 75% in size
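AlphaScreen detection with an anti-monomethyl H3K9 antibody quantified product after a 2 h room-temperature reaction containing 500 nM biotinylated H3K9 peptide, 20 µM SAM and 20 nM enzyme, which had been preincubated 15 min with compound.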
Sfp PPTase inh: Sfp phosphopantetheinyl transferase inhibition; Q9F4F7; Biochemical Sfp PPTase activity, qHTS; Potency, µM, inactives show largest response in the series, negative = inhibition, hits mostly inhibitors; 310,000 tested, 3.5% active;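 also: the enzyme is Sfp with the accession as filed and its product quenches rhodamine fluorescence; 0% = enzyme reaction without inhibitor and -100% = no enzyme wells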
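With Hepes-Na pH 7.6 buffer containing 10 mM MgCl2, Sfp (15 nM) modified BHQ-2-YbbR (12.5 uM) using rhodamine-CoA (5 uM). Two reads 30 minutes apart at 525/598 nm yielded each well's rate.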
HP1b chromo inh: HP1-beta chromodomain-methylated histone interaction inhibition; AlphaScreen HP1-beta / biotin-H3K9me3 peptide binding; P83916; 390,000 tested, 0.56% active; Potency, µM (top dose mostly 114 µM), without a hit: top-dose activity change, negative = inhibition, actives largely listed as inhibitors; also: nearly all actives have a fitted effect of over 70% in size
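Compound inhibition of the preformed complex between 50 nM HP1-beta and 50 nM biotinylated H3K9me3 peptide was read by AlphaScreen. Buffer was PBS pH 7.4 with 0.01% Tween-20. Incubations ran 30 min at room temperature, with 10 ug/mL donor/acceptor beads.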
JMJD2A Tudor inh: JMJD2A Tudor domain (human) inhibition. O75164. AlphaScreen JMJD2A-Tudor / H3K4me3 peptide binding. Potency, µM (series often up to 114 µM), inactives show top-dose activity change, negative = inhibition, hits mostly inhibitors. 390,000 tested, 4.4% active; also: % is scaled to controls: 0 for no effect and ±100 for the full control effect; nearly all actives have a fitted effect of over 50% in size
Target sequence (O75164 whole entry, looked up, the tested form may be a part): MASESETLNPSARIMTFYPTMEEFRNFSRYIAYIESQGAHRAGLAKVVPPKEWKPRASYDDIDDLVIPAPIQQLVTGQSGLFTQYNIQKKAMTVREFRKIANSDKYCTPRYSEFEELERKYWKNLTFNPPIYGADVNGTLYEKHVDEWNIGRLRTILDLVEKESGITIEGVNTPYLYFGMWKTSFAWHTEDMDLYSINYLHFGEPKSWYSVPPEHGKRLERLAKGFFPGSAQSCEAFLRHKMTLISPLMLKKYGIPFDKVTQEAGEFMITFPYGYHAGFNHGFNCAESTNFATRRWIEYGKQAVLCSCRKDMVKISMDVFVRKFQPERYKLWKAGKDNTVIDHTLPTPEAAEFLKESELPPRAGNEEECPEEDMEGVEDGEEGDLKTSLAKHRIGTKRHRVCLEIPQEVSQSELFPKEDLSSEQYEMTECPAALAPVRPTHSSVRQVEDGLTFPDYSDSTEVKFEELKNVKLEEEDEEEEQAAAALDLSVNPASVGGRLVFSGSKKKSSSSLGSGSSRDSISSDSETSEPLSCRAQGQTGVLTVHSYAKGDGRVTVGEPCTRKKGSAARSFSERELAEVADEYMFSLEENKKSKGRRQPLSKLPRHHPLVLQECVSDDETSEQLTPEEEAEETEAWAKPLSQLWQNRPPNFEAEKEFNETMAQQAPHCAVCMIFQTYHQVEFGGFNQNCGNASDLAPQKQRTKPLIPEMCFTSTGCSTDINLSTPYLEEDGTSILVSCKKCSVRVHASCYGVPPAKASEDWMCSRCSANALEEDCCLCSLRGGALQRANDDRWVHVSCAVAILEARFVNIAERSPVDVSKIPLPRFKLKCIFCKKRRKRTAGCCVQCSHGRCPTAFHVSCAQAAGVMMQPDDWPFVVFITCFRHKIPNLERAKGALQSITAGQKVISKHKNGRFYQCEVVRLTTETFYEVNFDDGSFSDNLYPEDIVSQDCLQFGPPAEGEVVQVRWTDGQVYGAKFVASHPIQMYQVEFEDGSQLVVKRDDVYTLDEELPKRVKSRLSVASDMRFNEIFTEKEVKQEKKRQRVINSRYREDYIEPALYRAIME
L3MBTL1 block: inhibitors of human L3MBTL1. AlphaScreen L3MBTL1–H3K9me1 peptide binding. 230,000 tested, 0.66% active. Potency, µM (highest dose often 57.1 µM), inactives show top-dose activity, negative = inhibition, actives largely listed as inhibitors; also: % is scaled to controls: 0 for no effect and ±100 for the full control effect; nearly all actives have a fitted effect of over 60% in size
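AlphaScreen assay: L3MBTL1 (50 nM final) was preincubated 30 min at room temperature with biotinylated H3(1-15)K9me1 peptide (75 nM final), then 30 min with library compounds; streptavidin donor and nickel chelate acceptor beads (10 ug/mL final) added, 30 min dark.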
BAZ2B inh: BAZ2B (human) inhibition; Q9UIF8; 360,000 tested, 4.4% active; AlphaScreen BAZ2B-H3K14Ac peptide displacement; Potency, µM (doses to about 114 µM), for inactives: at the highest dose activity change, negative = inhibition, actives largely listed as inhibitors; also: % is scaled to controls: 0 for no effect and ±100 for the full control effect; nearly all actives have a fitted effect of over 60% in size
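BAZ2B 50 nM plus b-H3(5-23)K14Ac 50 nM, PBS pH 7.4/0.01% Tween-20, 30 min RT; compound added (max 110 uM), 30 min RT; streptavidin donor/Ni-chelate acceptor beads 10 ug/mL final, 20 min dark; AlphaScreen read.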
* hit, by the source's call; [ ] = dose if it differs, or a comment. Calls follow the shape of the dose curve; as a rule, active = well fitted curve in the direction sought with a large enough effect; inconclusive = small, poorly fitted or top-dose-only effect, or another doubt; inactive = no such curve, though single readings can be large; an effect the other way counts as inactive or inconclusive. Potency is read from the fitted curve at half-maximal effect.

O=C(/C=C/c1ccc([N+](=O)[O-])cc1)N1CCN(S(=O)(=O)c2cccs2)CC1 was read as G9a block 50µM*, Sfp PPTase inh 12%, HP1b chromo inh 27%, JMJD2A Tudor inh -8%, L3MBTL1 block 5% and BAZ2B inh 2%.
`CC1CCC(NC(=O)CCCn2sc3ccccc3c2=O)CC1` (stereo unspecified) gave G9a block 22µM*, Sfp PPTase inh 4%, HP1b chromo inh 10%, JMJD2A Tudor inh inconclusive and BAZ2B inh -16%.
`Cc1cc(/C=C(/C#N)C(=O)O)c(C)n1-c1cccc2ccccc12` gave G9a block 7%[2.33 µM], Sfp PPTase inh -1%, HP1b chromo inh -22%, JMJD2A Tudor inh -33% and BAZ2B inh inconclusive.
Screening CCn1c(C)[n+](CCOCC[n+]2c(C)n(CC)c3cc(Cl)c(Cl)cc32)c2cc(Cl)c(Cl)cc21 returned G9a block inconclusive, Sfp PPTase inh 5%, HP1b chromo inh -3%, JMJD2A Tudor inh 22µM* and BAZ2B inh 0%.
For C=CCc1c(C)nc(C)nc1N/N=C/c1ccccc1O the results were G9a block -12%[12.7 µM], Sfp PPTase inh -25%, HP1b chromo inh 14%, JMJD2A Tudor inh inconclusive, L3MBTL1 block inconclusive and BAZ2B inh 50µM*.
FC(F)(F)c1cc(-c2cccc(Br)c2)nc2ncnn12 was read as G9a block 26%[59 µM], HP1b chromo inh 61%, JMJD2A Tudor inh -17% and BAZ2B inh 20%.
CC(C)(N=NC(C)(C)C(=N)N)C(=N)N was read as G9a block -30%[2.33 µM] and Sfp PPTase inh -8%.
`Cn1c(=O)c2c(nc(SC3C(=O)CC(C)(C)CC3=O)n2C)n(C)c1=O` gave G9a block inconclusive, Sfp PPTase inh 56µM*, HP1b chromo inh 46%, JMJD2A Tudor inh -28%, L3MBTL1 block 1% and BAZ2B inh -5%.
CC1CCCN(C(=O)CNC(=O)c2ccco2)C1 (stereo unspecified) was read as G9a block 22%, Sfp PPTase inh 18%, HP1b chromo inh 28%, JMJD2A Tudor inh -10% and BAZ2B inh -19%.
For Cc1cc2c(nc1C)CCCCN2C[C@H](C)O/N=C\[C@@H](C)[C@H](OCc1ccccc1)C(C)C the results were Sfp PPTase inh 8%.
CCN(C(=O)CSc1ncccn1)c1c(N)n(Cc2ccccc2)c(=O)[nH]c1=O was read as G9a block 50µM*, HP1b chromo inh 21%, JMJD2A Tudor inh -17%, L3MBTL1 block 2% and BAZ2B inh -6%.
Cc1ccc(-c2csc(=Nc3ccccc3)n2CCCO)cc1 was read as G9a block 16µM*, HP1b chromo inh inconclusive, JMJD2A Tudor inh 35µM* and BAZ2B inh 45µM*.
`CCOc1ccccc1CNC(=O)c1ccc2nc(CCc3ccccc3)oc2c1` gave G9a block 17%[59 µM], HP1b chromo inh 25%[57 µM], JMJD2A Tudor inh -16% and BAZ2B inh -1%.
Screening CCN(CC)CCP(=O)(c1ccccc1)c1ccccc1 returned G9a block -2%[12.7 µM], Sfp PPTase inh 5%, HP1b chromo inh 14%, JMJD2A Tudor inh -15% and BAZ2B inh 12%.
`CC[n+]1c(/C=C/Nc2ccccc2)oc2ccc(OC)cc21` gave G9a block inconclusive, Sfp PPTase inh 5%, HP1b chromo inh 48%, JMJD2A Tudor inh 10%, L3MBTL1 block 2% and BAZ2B inh -6%.
`Cc1ccc(S(=O)(=O)N2CCNC(=O)C2)c(C)c1` gave G9a block 56µM*, HP1b chromo inh 21%, JMJD2A Tudor inh -6%, L3MBTL1 block -4% and BAZ2B inh -2%.
COc1ccc(-c2cn3c(C)c(C(=O)Nc4cc(NC(C)=O)ccc4OC)sc3n2)cc1 was read as G9a block 14µM*, Sfp PPTase inh 79µM*, HP1b chromo inh 5%, JMJD2A Tudor inh -12%, L3MBTL1 block -5% and BAZ2B inh -23%.
Screening COCC(=O)N1CCC(Oc2ccc(C(=O)NC(C)c3nccs3)cc2)CC1 (stereo unspecified) returned G9a block 9%, Sfp PPTase inh 25%, HP1b chromo inh 24%, JMJD2A Tudor inh 1% and BAZ2B inh -1%.
CCN1CCc2c(sc(NC(=O)c3cc4ccccc4cc3OC)c2C(N)=O)C1 was read as G9a block inconclusive, Sfp PPTase inh inconclusive, HP1b chromo inh 43%, JMJD2A Tudor inh -36% and BAZ2B inh -25%.
`CC12CCC(C(=O)NNc3ccccc3)(OC1=O)C2(C)C` (stereo unspecified) gave G9a block 56µM*, Sfp PPTase inh 19%, HP1b chromo inh 48%, JMJD2A Tudor inh 2%, L3MBTL1 block 7% and BAZ2B inh -19%.
For CCCCN(Cc1nc2ccccc2c(=O)[nH]1)C(=O)c1nn(C)c(=O)c2ccccc12 the results were G9a block inconclusive, HP1b chromo inh 33%, JMJD2A Tudor inh -3%, L3MBTL1 block 1% and BAZ2B inh 11%.
`CCN(CCCNC(=O)c1cn(CC)c2ccc(S(=O)(=O)N(C)C)cc2c1=O)c1cccc(C)c1` gave G9a block 35µM*, Sfp PPTase inh -10%, HP1b chromo inh -19%, JMJD2A Tudor inh inconclusive, L3MBTL1 block -5% and BAZ2B inh inconclusive.
COc1ccc(NC(=O)CN(C)CC(=O)Nc2ccccc2SC)cc1 was read as G9a block 8.9µM*, Sfp PPTase inh inconclusive, HP1b chromo inh inconclusive, JMJD2A Tudor inh 32µM*, L3MBTL1 block 11% and BAZ2B inh 20µM*.
Screening CCSc1nnc(NC(=O)c2cccnc2)s1 returned G9a block -29%[12.7 µM], Sfp PPTase inh 10%, HP1b chromo inh 37%, JMJD2A Tudor inh -9% and BAZ2B inh 1%.
`Cc1cc(C)cc(OCCCn2ccnc2)c1` gave Sfp PPTase inh 3%, HP1b chromo inh 27%, JMJD2A Tudor inh -27% and BAZ2B inh inconclusive.
COc1ccc(/C=C/C(=O)NC(=S)NNC(=O)c2c(-c3ccccc3)noc2C)cc1 was read as G9a block inconclusive, Sfp PPTase inh 20%, HP1b chromo inh -9%, JMJD2A Tudor inh -11%, L3MBTL1 block 7% and BAZ2B inh 6%.
For O=C(O)c1ccccc1NS(=O)(=O)c1ccc(NNC(=S)Nc2ccc(OC(F)F)cc2)c([N+](=O)[O-])c1 the results were G9a block 10µM*, Sfp PPTase inh inconclusive, HP1b chromo inh 10µM*, JMJD2A Tudor inh 25µM* and BAZ2B inh 7.9µM*.
COc1ccc(C(C)(C)NC(=O)C2CCC(=O)N(C3CC3)C2)cc1OC (stereo unspecified) was read as G9a block 19%, Sfp PPTase inh 2%, HP1b chromo inh 36%, JMJD2A Tudor inh -7% and BAZ2B inh -14%.
